Test results published in PubChem BioAssay (Tox21).
Values without a mark were called inactive. Inconclusive results are not listed. A call without a number means that no potency is given here. The source made the active and inactive calls. Calls follow the shape of the dose curve; as a rule, active = well fitted curve in the direction sought with a large enough effect in the repeat runs; inconclusive = weak or mixed curves; inactive = no such curve, though single readings can be large; an effect the other way counts as inactive or inconclusive.

Key:
[1] = A CellTox Green Cytotoxicity Assay to monitor cytotoxicity in HEK293 cells - 24 hour (AID 1224875); also: nearly all actives have a fitted effect of over 45% in size; also: potency is read from the fitted curve at half-maximal effect
Outline: (§1)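 Nonlytic real-time cytotoxicity: HEK293 + CellTox Green reagent plated, 5 h preincubation, pintool compound addition (23 nL in DMSO), 37 C for 40 h, fluorescence measured at successive time points.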

[2] = A CellTox Green Cytotoxicity Assay to monitor cytotoxicity in HepG2 cells - 16 hour (AID 1224876); also: nearly all actives have a fitted effect of over 45% in size; also: potency is read from the fitted curve at half-maximal effect
Outline: (§2)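 Read-out is fluorescence of a cyanine dye excluded from live cells that stains DNA of dead HepG2 cells, with signal proportional to cytotoxicity. Plates were read at 0, 8, 16, 24, 32 and 40 h after compound addition.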

[3] = A CellTox Green Cytotoxicity Assay to monitor cytotoxicity in HepG2 cells - 24 hour (AID 1224878); also: nearly all actives have a fitted effect of over 45% in size; also: potency is read from the fitted curve at half-maximal effect
Outline: as §2

[4] = A CellTox Green Cytotoxicity Assay to monitor cytotoxicity in HepG2 cells - 40 hour (AID 1224879); also: nearly all actives have a fitted effect of over 40% in size; also: potency is read from the fitted curve at half-maximal effect
Outline: as §2

[5] = qHTS RealTime-Glo MT Cell Viability Assay in HEK293 cells - 0 hour (AID 1224880); also: top concentration of the series differs between compounds; nearly all actives have a fitted effect of over 45% in size
Outline: (§3)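 Cells were seeded together with NanoLuc luciferase and a prosubstrate that viable cells reduce to a luciferase substrate. After a 5 h incubation at 37 C/5% CO2, compounds were added and luminescence was measured repeatedly during 40 h of treatment.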

[6] = A CellTox Green Cytotoxicity Assay to monitor cytotoxicity in HEK293 cells - 32 hour (AID 1224881); also: nearly all actives have a fitted effect of over 40% in size; also: potency is read from the fitted curve at half-maximal effect
Outline: as §1

[7] = A CellTox Green Cytotoxicity Assay to monitor cytotoxicity in HepG2 cells - 0 hour (AID 1224882); also: nearly all actives have a fitted effect of over 35% in size
Outline: as §2

[8] = A CellTox Green Cytotoxicity Assay to monitor cytotoxicity in HepG2 cells - 32 hour (AID 1224883); also: nearly all actives have a fitted effect of over 50% in size; also: potency is read from the fitted curve at half-maximal effect
Outline: as §2

[9] = A CellTox Green Cytotoxicity Assay to monitor cytotoxicity in HEK293 cells - 8 hour (AID 1224884); also: nearly all actives have a fitted effect of over 35% in size; also: potency is read from the fitted curve at half-maximal effect
Outline: as §1

[10] = qHTS RealTime-Glo MT Cell Viability Assay in HepG2 cells - 16 hour (AID 1224885); also: nearly all actives have a fitted effect of over 50% in size
Outline: (§4)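 Cell number in HepG2 cultures estimated from NanoLuc luminescence generated by metabolic reduction of a prosubstrate by living cells. The homogeneous, nonlytic format allowed repeated reads at 0, 8, 16, 24, 32 and 40 h of compound exposure.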

[11] = qHTS RealTime-Glo MT Cell Viability Assay in HEK293 cells - 24 hour (AID 1224886); also: nearly all actives have a fitted effect of over 50% in size; also: potency is read from the fitted curve at half-maximal effect
Outline: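 Homogeneous bioluminescent viability format in HEK293 cells (600 cells/well). Following 5 h at 37 C/5% CO2, 23 nL compound was pintooled; the signal was measured repeatedly during 40 h incubation.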

[12] = qHTS RealTime-Glo MT Cell Viability Assay in HEK293 cells - 8 hour (AID 1224887); also: top concentration of the series differs between compounds; nearly all actives have a fitted effect of over 50% in size
Outline: as §3

[13] = A CellTox Green Cytotoxicity Assay to monitor cytotoxicity in HEK293 cells - 16 hour (AID 1224888); also: nearly all actives have a fitted effect of over 35% in size; also: potency is read from the fitted curve at half-maximal effect
Outline: as §1

[14] = qHTS RealTime-Glo MT Cell Viability Assay in HepG2 cells - 0 hour (AID 1224889); also: nearly all actives have a fitted effect of over 50% in size
Outline: as §4

[15] = A CellTox Green Cytotoxicity Assay to monitor cytotoxicity in HepG2 cells - 8 hour (AID 1224890); also: nearly all actives have a fitted effect of over 45% in size; also: potency is read from the fitted curve at half-maximal effect
Outline: as §2

[16] = qHTS assay to identify small molecule antagonists of the estrogen receptor alpha (ER-alpha) signaling pathway using the BG1 cell line in the presence of 0.1 nM 17-beta-estradiol - cell viability counter screen (AID 1259241); also: nearly all actives have a fitted effect of over 40% in size; also: potency is read from the fitted curve at half-maximal effect
Outline: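 The cell line endogenously expresses full-length ER-alpha and carries four EREs driving luciferase. Cells are cultured 5 days hormone-free, treated 22 hr with compounds and 0.1 nM estradiol, then viability is read by fluorescence.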

[17] = qHTS assay to identify small molecule antagonists of the androgen receptor (AR) signaling pathway using the MDA cell line in the presence of 0.5 nM R1881 - cell viability counter screen (AID 1259242); also: nearly all actives have a fitted effect of over 45% in size; also: potency is read from the fitted curve at half-maximal effect
Outline: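 Counter screen for cytotoxicity run in the same wells as the AR antagonist reporter screen: MDA-kb2 cells were treated 16 hr with test compounds and 0.5 nM R1881, then live-cell protease activity was measured by fluorescence.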

[18] = target: Androgen receptor (Homo sapiens) (UniProt P10275); assay: qHTS assay to identify small molecule antagonists of the androgen receptor (AR) signaling pathway using the MDA cell line in the presence of 0.5 nM R1881 (AID 1259243); also: nearly all actives have a fitted effect of over 50% in size; also: potency is read from the fitted curve at half-maximal effect
Outline: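 Luciferase luminescence is the read-out: compounds are tested for suppressing 0.5 nM R1881-driven MMTV reporter activity in MDA-kb2 cells after 16 hr at 37C.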

[19] = target: Estrogen receptor (Homo sapiens) (UniProt P03372); assay: qHTS assay to identify small molecule antagonists of the estrogen receptor alpha (ER-alpha) signaling pathway using the BG1 cell line in the presence of 0.1 nM 17-beta-estradiol (AID 1259244); also: nearly all actives have a fitted effect of over 50% in size; also: potency is read from the fitted curve at half-maximal effect
Outline: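 Cells: VM7Luc4E2, endogenous ER-alpha, 4x ERE-luc stable. Pre-culture 5 d, phenol red-free, charcoal-stripped FBS. Plated 24 h, compound + E2 0.1 nM final, 22 h 37C/5% CO2. Readout ONE-Glo luminescence.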

[20] = qHTS RealTime-Glo MT Cell Viability Assay in HepG2 cells - 32 hour (AID 1224877); also: nearly all actives have a fitted effect of over 55% in size; also: potency is read from the fitted curve at half-maximal effect
Outline: as §4

Sequence of Estrogen receptor (Homo sapiens) (P03372 whole entry, looked up): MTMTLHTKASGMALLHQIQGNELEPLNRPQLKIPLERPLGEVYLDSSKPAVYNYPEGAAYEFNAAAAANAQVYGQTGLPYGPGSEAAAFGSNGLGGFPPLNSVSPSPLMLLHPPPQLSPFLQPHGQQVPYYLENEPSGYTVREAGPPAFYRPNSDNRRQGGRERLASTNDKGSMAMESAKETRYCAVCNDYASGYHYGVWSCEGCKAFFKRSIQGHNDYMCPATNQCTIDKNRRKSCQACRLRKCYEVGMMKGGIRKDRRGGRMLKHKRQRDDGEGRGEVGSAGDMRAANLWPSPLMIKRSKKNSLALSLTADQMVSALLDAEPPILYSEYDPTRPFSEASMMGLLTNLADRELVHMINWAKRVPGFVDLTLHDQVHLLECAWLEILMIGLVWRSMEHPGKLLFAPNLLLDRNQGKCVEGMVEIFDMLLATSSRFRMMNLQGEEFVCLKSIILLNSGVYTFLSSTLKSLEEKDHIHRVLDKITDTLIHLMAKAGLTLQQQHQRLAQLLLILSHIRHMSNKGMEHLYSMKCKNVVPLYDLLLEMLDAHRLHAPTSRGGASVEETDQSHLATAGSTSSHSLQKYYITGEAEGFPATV
Sequence of Androgen receptor (Homo sapiens) (P10275 whole entry, looked up): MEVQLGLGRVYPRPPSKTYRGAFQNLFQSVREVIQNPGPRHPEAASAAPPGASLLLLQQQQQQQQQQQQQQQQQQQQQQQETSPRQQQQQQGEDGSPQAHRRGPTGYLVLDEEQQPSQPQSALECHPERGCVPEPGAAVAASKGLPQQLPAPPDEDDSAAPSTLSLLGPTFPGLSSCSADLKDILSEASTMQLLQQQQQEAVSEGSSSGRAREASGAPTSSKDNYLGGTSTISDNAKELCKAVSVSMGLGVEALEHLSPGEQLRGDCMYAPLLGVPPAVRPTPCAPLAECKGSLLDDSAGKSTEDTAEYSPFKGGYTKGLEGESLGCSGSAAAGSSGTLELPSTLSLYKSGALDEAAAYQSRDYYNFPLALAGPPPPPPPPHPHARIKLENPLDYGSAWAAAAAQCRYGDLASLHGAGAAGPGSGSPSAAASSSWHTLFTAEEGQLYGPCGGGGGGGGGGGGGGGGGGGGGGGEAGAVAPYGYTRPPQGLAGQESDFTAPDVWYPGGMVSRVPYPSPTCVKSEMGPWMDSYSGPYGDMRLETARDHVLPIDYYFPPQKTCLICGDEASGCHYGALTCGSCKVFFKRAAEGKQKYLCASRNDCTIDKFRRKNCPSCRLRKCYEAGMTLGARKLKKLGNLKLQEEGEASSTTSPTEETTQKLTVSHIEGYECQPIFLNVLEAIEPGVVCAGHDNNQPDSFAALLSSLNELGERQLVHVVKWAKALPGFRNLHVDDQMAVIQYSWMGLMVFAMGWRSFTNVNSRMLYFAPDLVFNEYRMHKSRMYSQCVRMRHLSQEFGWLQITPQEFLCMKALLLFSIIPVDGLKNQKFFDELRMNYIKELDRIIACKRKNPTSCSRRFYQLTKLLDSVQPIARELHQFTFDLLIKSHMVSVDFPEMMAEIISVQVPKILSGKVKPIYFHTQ

SMILES | Potency [1] | Potency [2] | Potency [3] | Potency [4] | Potency [5] | Potency [6] | Potency [7] | Potency [8] | Potency [9] | Potency [10] | Potency [11] | Potency [12] | Potency [13] | Potency [14] | Potency [15] | Potency [16] | Potency [17] | Potency [18] | Potency [19] | Potency [20]
CSc1nnc(C(C)(C)C)c(=O)[nH]1 | inactive | inactive | inactive | inactive | inactive | inactive | inactive | inactive | inactive | inactive | inactive | inactive | inactive | inactive | inactive | inactive | inactive | inactive | inactive | –
C=COCCCC | inactive | inactive | inactive | inactive | – | – | inactive | inactive | inactive | inactive | – | – | – | – | inactive | inactive | inactive | inactive | inactive | inactive
Cc1ccc2sc3cccc(C)c3c2c1 | inactive | inactive | inactive | inactive | inactive | inactive | inactive | inactive | inactive | inactive | inactive | inactive | inactive | inactive | inactive | – | inactive | 8.63 µM (active) | inactive | –
CCN(CC)c1ccc2c(c1)Oc1cc(N(CC)CC)ccc1C21OC(=O)c2ccccc21 | 19 µM (active) | 23.9 µM (active) | 23.9 µM (active) | 23.9 µM (active) | – | 19 µM (active) | – | 23.9 µM (active) | 23.9 µM (active) | inactive | – | – | – | inactive | 23.9 µM (active) | 5.96 µM (active) | 10.6 µM (active) | – | inactive | inactive
c1ccc2cc3c4ccccc4c4ccccc4c3cc2c1 | inactive | inactive | – | 13.9 µM (active) | inactive | – | inactive | 13.9 µM (active) | inactive | inactive | inactive | inactive | – | inactive | inactive | – | inactive | – | – | inactive
CC(=O)Nc1ccc(N=Nc2cc(C)ccc2O)cc1 | inactive | inactive | inactive | – | inactive | inactive | inactive | inactive | inactive | inactive | inactive | – | – | inactive | inactive | inactive | – | inactive | inactive | inactive
CN1CCN(CCCN2c3ccccc3Sc3ccc(C(F)(F)F)cc32)CC1 | 23.9 µM (active) | 23.9 µM (active) | 21.3 µM (active) | 23.9 µM (active) | – | 23.9 µM (active) | inactive | 21.3 µM (active) | 23.9 µM (active) | – | 23.9 µM (active) | – | 23.9 µM (active) | – | – | inactive | – | – | – | 23.9 µM (active)
Cc1cccc2c1ccc1ccccc12 | inactive | inactive | inactive | – | inactive | inactive | inactive | inactive | inactive | inactive | inactive | inactive | inactive | – | inactive | – | inactive | 15.4 µM (active) | inactive | inactive
CCN(CC)c1ccc(C=O)cc1 | inactive | inactive | inactive | – | – | inactive | inactive | inactive | inactive | inactive | – | – | – | inactive | inactive | inactive | inactive | – | inactive | inactive
C[C@H]1O[C@@H](O[C@H]2CC[C@@]3(C)[C@H](CC[C@@H]4[C@@H]3C[C@@H](O)[C@]3(C)[C@@H](C5=CC(=O)OC5)CC[C@]43O)C2)C[C@H](O)[C@@H]1O[C@H]1C[C@H](O)[C@H](O[C@H]2C[C@H](O)[C@H](O[C@@H]3O[C@H](CO)[C@@H](O)[C@H](O)[C@H]3O)[C@@H](C)O2)[C@@H](C)O1 | inactive | inactive | inactive | inactive | inactive | inactive | inactive | inactive | inactive | inactive | 0.268 µM (active) | inactive | inactive | inactive | inactive | inactive | inactive | inactive | inactive | –
CC(c1cc(C(C)(C)C)cc(C(C)(C)C)c1O)c1cc(C(C)(C)C)cc(C(C)(C)C)c1O | inactive | inactive | inactive | inactive | – | inactive | inactive | inactive | inactive | inactive | – | inactive | inactive | inactive | inactive | inactive | – | – | inactive | inactive
CCc1cccc(CC)c1 | inactive | inactive | inactive | inactive | – | inactive | inactive | inactive | inactive | inactive | inactive | – | inactive | inactive | inactive | – | inactive | inactive | inactive | inactive
CSc1ccc(O)cc1C | inactive | inactive | inactive | inactive | inactive | inactive | inactive | inactive | inactive | inactive | inactive | – | – | inactive | inactive | – | – | – | – | –
CC(C)(c1ccc(Oc2ccc(N)cc2)cc1)c1ccc(Oc2ccc(N)cc2)cc1 | inactive | inactive | inactive | – | inactive | inactive | inactive | inactive | inactive | – | – | – | inactive | inactive | inactive | inactive | – | – | 61.1 µM (active) | inactive
O[Si](c1ccccc1)(c1ccccc1)c1ccccc1 | inactive | inactive | inactive | inactive | inactive | inactive | inactive | inactive | inactive | inactive | – | – | inactive | inactive | inactive | inactive | – | 30.6 µM (active) | inactive | –
